Bioassay records from PubChem BioAssay.
Only some compounds are listed: those with a hit (about 2.9% of all), similar ones and a draw of the others.
TRPML1 inh = qHTS for Inhibitors of the Human Mucolipin Transient Receptor Potential 1 (TRPML1) | Mucolipin-1 (Homo sapiens), Q9GZU1 | TRPML1-inducible cells, Ca2+ dye fluorescence, FDSS; hits give low values; inhibition of EC80 agonist-evoked calcium signal | activity change, negative = inhibition, % (no concentration beside the values) | 390,000 compounds, 0.02% hits | AID 624415, 2012; in the data active = activity change below about -50%; inconclusive = between about -30% and that limit;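 note: stimulus is agonist 54-4 at its EC80 concentration; % is set by controls: 0 for no effect and ±100 for the full control effect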
Target sequence (Q9GZU1 whole entry, looked up): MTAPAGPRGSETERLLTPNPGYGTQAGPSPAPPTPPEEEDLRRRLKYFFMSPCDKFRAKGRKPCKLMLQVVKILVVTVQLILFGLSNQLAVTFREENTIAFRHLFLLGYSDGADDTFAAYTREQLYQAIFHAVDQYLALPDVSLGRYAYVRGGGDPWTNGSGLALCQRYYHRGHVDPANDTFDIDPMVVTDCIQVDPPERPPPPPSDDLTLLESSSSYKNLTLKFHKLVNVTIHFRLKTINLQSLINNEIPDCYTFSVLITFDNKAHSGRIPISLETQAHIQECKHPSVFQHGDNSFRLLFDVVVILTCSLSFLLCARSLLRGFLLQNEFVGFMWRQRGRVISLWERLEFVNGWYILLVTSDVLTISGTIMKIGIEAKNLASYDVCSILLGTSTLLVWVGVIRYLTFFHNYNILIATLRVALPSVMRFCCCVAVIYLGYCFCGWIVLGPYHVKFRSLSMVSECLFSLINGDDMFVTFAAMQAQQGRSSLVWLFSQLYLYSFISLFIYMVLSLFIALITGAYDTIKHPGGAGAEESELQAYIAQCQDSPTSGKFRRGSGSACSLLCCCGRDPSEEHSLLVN
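TRPML1-DL cells, Tet-induced overnight (~16 h, 37 °C) at 1,500 cells/well, were loaded with Ca8 no-wash dye plus quencher for 45-90 min at room temperature. Compounds were pinned during FDSS kinetic reading; agonist 54-4 at EC80 (4 uM final) then added.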
DRD3 agonist = qHTS of D3 Dopamine Receptor Agonist: qHTS. D(3) dopamine receptor (Homo sapiens), P35462. max activation, %. 410,000 compounds, 0.58% hits. D3R DiscoveRx beta-arrestin cells, luminescence, 90 min; in the data active = max activation above about 30%; note: 0% is about no effect
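Agonist-mode cell screen: cells plated at 1500/well and incubated overnight at 37 °C, then exposed to library compounds for 90 min at 37 °C. Detection reagent was added for 30–60 min at room temperature, and luminescence was read.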
TRPML1 agonist = qHTS for Agonists of the Human Mucolipin Transient Receptor Potential 1 (TRPML1) | Mucolipin-1 (Homo sapiens), Q9GZU1 | TRPML1-expressing cells, Ca2+ dye fluorescence, FDSS | activation, % (concentration not given with the values) | 410,000 compounds, 0.12% hits | AID 624414, 2012; in the data active = activation above about 50%; inconclusive = mostly about 30% to 49%; note: 0% is about no effect
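Kinetic FDSS Ca2+ read in Tet-induced TRPML1-DL cells (ABD Ca8 dye plus quencher, 45-90 min RT loading): baseline, then compound, then 110 s agonist window; EC80 agonist 54-4 at 4uM final added afterwards for a 110 s antagonist window.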
D3 antag = qHTS of D3 Dopamine Receptor Antagonist: qHTS; AID 652054, 2013; D3R cells, DiscoveRx beta-arrestin luminescence, antagonist mode; hits give low values; 360,000 compounds, 2.5% hits; max response, negative = inhibition, %; in the data active = max response below about -50%; inconclusive = no clear call, values can overlap the other calls; note: % is set by controls: 0 for no effect and ±100 for the full control effect
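Cells plated overnight at 1500 cells/well, then exposed to library compounds with dopamine controls for 90 minutes at 37 degrees C. DiscoveRx reagent added for 30–60 minutes at room temperature; luminescence read, quantitative HTS format.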
Starred values were filed as active, the others as inactive; ? = inconclusive; . = no result given; ! = not active in a repeat.

SMILES | TRPML1 inh | DRD3 agonist | TRPML1 agonist | D3 antag
O=C(NCc1ccc(F)cc1)c1ccc(NC(=O)N2CC3CCCN3c3ccccc32)cc1 (configuration not stated) | -2 | -6 | 2 | .
COc1cccc(CC(=O)N2CCCC(CO)(Cc3ccc(F)cc3F)C2)c1 (configuration not stated) | -11 | -3 | 0 | -1
COc1cc2c(cc1CNC[C@H]1O[C@@H](n3cnc4c(N)ncnc43)[C@H](O)[C@@H]1O)OCO2 | -5 | 39* | 0 | 7
Oc1ccccc1-c1nc(/C=C/c2ccccc2Cl)no1 | 0 | 88* | 1 | .
Nc1ncnc2c1ncn2[C@@H]1O[C@H](CNC(=O)[C@@H](N)Cc2ccccc2)[C@@H](O)[C@H]1O | -16 | 5 | 0 | 40
O=C(CNS(=O)(=O)c1ccccc1)NCc1ccccn1 | -11 | 2 | 0 | -51*
COc1ccc(/C=C/C(=O)NCC(=O)N/N=C/c2cc(Br)ccc2OCc2ccccc2)cc1 | 0 | -10 | 0 | ?
CCc1cccc(NC(=O)CSc2n[nH]c(-c3ccccc3Cl)n2)c1 | -20 | -2 | 1 | .
Cc1[nH]nc(-c2cccnc2)c1N=NN(C)C | 7 | -14 | 0 | -90*
OC(CSc1c(Cl)cccc1Cl)CN1CCN(c2ccccc2F)CC1 (configuration not stated) | 9 | 20 | 5 | -56*
CC(C)(C)c1ccc(-n2nc(C(N)=O)c(O)cc2=O)cc1 | -22 | 3 | 1 | -3
CCC(=O)N1c2ccccc2CC1C(=O)NCCN1CCN(c2cc(Cl)ccc2C)CC1 (configuration not stated) | 38 | -27 | 1 | .
CCc1cccc(NS(=O)(=O)c2csc(C(N)=O)c2)c1 | 14 | 33* | -1 | 20
Cc1nnc(SCC(=O)Nc2sc3c(c2C#N)CCCC3)[nH]c1=O | -26 | -9 | 0 | -54*
Cc1cc(=O)oc2cc(OCC(=O)NC(Cc3c[nH]c4ccc(O)cc34)C(=O)O)c(Cl)cc12 (configuration not stated) | . | 31* | . | 12
C=CCn1c(SCC(=O)Nc2sccc2C(N)=O)nc2sc(C)c(C)c2c1=O | 3 | 41* | 1 | 10
CCOC(=O)C[n+]1cccc(Br)c1 | . | . | 0 | .
CCCN1CNc2c(c(=O)[nH]c(=S)n2CCc2cc(OC)ccc2OC)C1 | . | . | 0 | .
O=C(OCc1cc(=O)n2nc(-c3cccs3)sc2n1)c1ccc(Cl)cc1 | -29 | 6 | -1 | .
COc1ccc(C(=O)NCc2ccc3c(c2)CCN3C(=O)c2ccc(C)cc2)cc1 | -11 | -17 | 2 | .
Cc1ccc(S(=O)(=O)Nc2ccc3c(c2)nc(CCN2CCN(c4ccccn4)CC2)n3C)cc1 | -16 | 0 | -1 | -61*
CN(CC(=O)Nc1ccccc1Cl)C(=O)COC(=O)c1ccc(Cl)nc1 | -14 | 3 | -1 | -3
COc1cccc(C(=O)NCCN2CCC(n3c(=O)[nH]c4ccccc43)CC2)c1 | . | -15 | -1 | -78*
CC(C)(C)c1ccc(Cn2cnc3c(cnn3C(C)(C)C)c2=O)cc1 | 0 | . | 0 | .
COc1ccc(Br)cc1CN1CCCC(C(=O)N2CCCCC2)C1 (configuration not stated) | 2 | -9 | 1 | -89*
SMILES | TRPML1 inh | DRD3 agonist | TRPML1 agonist | D3 antag
CN1CCc2c(sc(/N=C/c3cc(Cl)ccc3O)c2C#N)C1 | -6 | 21 | 0 | -50*
CCN(CC)S(=O)(=O)c1ccc(C)c(C)c1 | 3 | 5 | 0 | 25
Cc1cc(Cl)c(OCCOCCN2CCCCC2)c(Br)c1 | -7 | -34 | 0 | ?
CC(C)(C)c1ccccc1OCCOCCN1CCCCCC1 | 28 | -14 | 2 | -62*
COCCNCCOc1ccccc1-c1ccccc1 | 0 | -10 | 0 | -83*
O=C(Nc1ccccc1F)c1nc(S(=O)(=O)Cc2ccccc2F)ncc1Cl | -6 | 0 | 1 | .
N/C(=C\c1ccccc1)c1ccncc1 | . | . | 6 | .
